# Test results as given in PubChem BioAssay (NCI).
# About 83,000 compounds went through this panel and 20% of them were active in at least one assay; those are over-represented in the sample as a whole.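 48-hour exposure, single concentration, 96-well plates; percent growth endpoint where 0 means no net growth. Active: below 10.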 Unmarked numbers belong to inactive results. Active and inactive are the calls of the source.
# Tested on: OVCAR-4 ovarian
# Test: NCI-60 one-dose screen, 48 h (100 = growth as untreated, 0 = no growth, -100 = all killed)
# Details: 10 µM
row,SMILES,growth
1,NS(=O)(=O)Oc1ccc(NC(=O)C2CCCCCC2)cc1,107%
2,O=C(CSc1nnc(-c2cccnc2SCc2ccccc2)o1)Nc1nc(Cl)cc(Cl)n1,106%
3,O=C1/C=C/[C@@H](O)[C@@H]2C[C@@H](O)C[C@H]2/C=C/CCC[C@H](CCc2ccc(NC(=S)Nc3ccc4c(c3)C(=O)OC43c4ccc(O)cc4Oc4cc(O)ccc43)cc2)O1,23.4%
4,O=C(CCl)Nc1ccc(Cc2ccc(NC(=O)CCl)cc2)cc1,27%
5,Cc1cc(Cl)ccc1Nc1nc(C(F)(F)F)ccc1C(=O)N/N=C/c1c(Cl)cccc1Cl,7.14% (active)
6,COc1ccc2c(c1)C(=O)/C(=C/c1ccc([N+](=O)[O-])o1)O2,-87% (active)
7,S=C(SSC(=S)N(c1ccccc1)c1ccccc1)N(c1ccccc1)c1ccccc1,113%
8,CC(C)=CCC/C(C)=C/CC/C(C)=C/CC/C=C(\C)CC/C=C(\C)CCC(=O)Nc1ccn(C2OC(CO)C(O)C2(F)F)c(=O)n1 (stereo unspecified),39.9%
9,c1ccc(/C(=N\Nc2ccc3ccccc3n2)c2ccccn2)cc1,10.1%
10,c1ccc(CSc2ncccc2-c2nnc(SCCN3CCOCC3)o2)cc1,106%
11,CN(C)c1ncnc2c1nnn2C1OC(CO)C(O)C1O (stereo unspecified),23.4%
12,COc1ccccc1/C=N\N/C(N)=N\N=C\c1ccccc1OC,42.4%
13,COc1cc(/C=C/c2cc(/C=C/c3ccc(O)c(OC)c3)nc(N)n2)ccc1O,18.3%
14,O=C(/C=C/c1cccc(B(O)O)c1)c1cccc(B(O)O)c1,53.9%
15,CN(C)CCC1(c2ccccc2)CCN(C)C1=O (stereo unspecified),113%
16,COc1ccc(/C=C/c2nnc(/C=C/c3ccc(OC)c(OC)c3)o2)cc1OC,57.6%
17,CN(C)c1ccc(/C=N/NC(=O)c2ccccc2Nc2cccc(C(F)(F)F)c2)cc1,76.1%
18,CN(C)CCOc1ccc(-c2nc3sccn3c2-c2ccnc(S(C)(=O)=O)n2)cc1,95.9%

row,SMILES,growth
1,COc1ccc(CCN2CCC(Nc3nc4ccccc4n3Cc3ccc(F)cc3)CC2)cc1,22.4%
2,O=C(CN(C1CCCCC1)C1CCCCC1)Nc1ccc(S(=O)(=O)c2ccc(NC(=O)CN(C3CCCCC3)C3CCCCC3)cc2)cc1,-72.6% (active)
3,COc1ccc2nc(-c3ccc(Cl)cc3)cc(-c3nnc(SC/C(=N\O)c4ccccc4)n3-c3ccccc3)c2c1,84.5%
4,Cc1cc(CSc2ccccc2C(=O)N2CC=C(c3ccccc3)CC2)on1,89.2%
5,CCOC(=O)c1cc(C(=O)c2cc(OC)c(OC)c(OC)c2)n2nc(C)ccc12,51.8%
6,O=C(O)c1ccc(-n2cc(CNc3ccc(Cl)cc3)c(-c3ccccc3)n2)cc1,88.3%
7,CNC(=O)c1cc(Oc2ccc3c(c2)sc2nc(-c4ccc(N)cc4)cn23)ccn1,59.7%
8,Nc1ccc(CC[C@H]2CCC/C=C/[C@@H]3C[C@H](O)C[C@H]3[C@H](O)/C=C/C(=O)O2)cc1,11.3%
9,CNC(=O)c1cn(C2CC2)c2cc(N3CCN(C(=O)c4cc(OC)c(OC)c(OC)c4)CC3)c(F)cc2c1=O,98.6%
10,CN1CCN(C2=Nc3ccccc3Oc3ccc(Cl)cc32)CC1,84.3%
11,COc1ccc(Cc2cnc(N)nc2N)cc1OC,106%
12,COc1ccc(C(c2ccc(OCCN(C)C)cc2)c2cc3ccccc3c3ccccc23)cc1 (stereo unspecified),77.9%
13,O=C(N/N=C/c1ccc(Cl)cc1)c1ccccc1Nc1cccc(C(F)(F)F)c1,74.8%
14,CC(=O)O[C@@]12CO[C@@H]1C[C@H](O)[C@@]1(C)C(=O)[C@H](O)C3=C(C)[C@@H](OC(=O)[C@H](O)[C@@H](NC(=O)OC(C)(C)C)c4ccccc4)C[C@@](O)([C@@H](OC(=O)c4ccccc4)C12)C3(C)C (stereo partly specified),58%
15,CS(=O)(=O)c1nccc(-c2c(-c3cccc(OCCc4ccccc4)c3)nc3sccn23)n1,100%
16,C(=N\Nc1ncnc2sc3c(c12)CCNC3)/c1cccc2ccccc12,42.7%
17,CNS(=O)(=O)Oc1ccc(-c2sc3cc(OS(=O)(=O)NC)ccc3c2C(=O)c2ccc(OCCN3CCCCC3)cc2)cc1,69.8%
18,CCCCC/C=C/C/C=C/CCCCCCCC1=NC(C)(C)CN1C(C)C,27.2%
